# The panel holds about 83,000 compounds, 20% with a hit somewhere; the sample as a whole holds those more often.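 Single-dose data. Exposure time 48 hours. Values below 10 considered active.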 A number with no mark means an inactive call. The source made the active and inactive calls.
# What was measured:
# Assay in all cases: NCI-60 one-dose screen, 48 h (100 = growth as untreated, 0 = no growth, -100 = all killed)
# Settings in all cases: 10 µM unless noted
# SK-MEL-2 melanoma = tested on: SK-MEL-2 melanoma
# EKVX NSCLC = tested on: EKVX NSCLC
# SN12C renal = tested on: SN12C renal
# UO-31 renal = tested on: UO-31 renal
# TK-10 renal = tested on: TK-10 renal
# ACHN renal = tested on: ACHN renal
# CAKI-1 renal = tested on: CAKI-1 renal
# A498 renal = tested on: A498 renal
# MOLT-4 leukemia = tested on: MOLT-4 leukemia
# SR leukemia = tested on: SR leukemia
# RPMI-8226 leukemia = tested on: RPMI-8226 leukemia
# OVCAR-8 ovarian = tested on: OVCAR-8 ovarian
# OVCAR-5 ovarian = tested on: OVCAR-5 ovarian
# OVCAR-4 ovarian = tested on: OVCAR-4 ovarian
# SK-OV-3 ovarian = tested on: SK-OV-3 ovarian
# IGROV1 ovarian = tested on: IGROV1 ovarian
# OVCAR-3 ovarian = tested on: OVCAR-3 ovarian
# HS 578T breast = tested on: HS 578T breast
# NCI/ADR-RES ovarian = tested on: NCI/ADR-RES ovarian
# CCRF-CEM leukemia = tested on: CCRF-CEM leukemia
SMILES,growth (SK-MEL-2 melanoma),growth (EKVX NSCLC),growth (SN12C renal),growth (UO-31 renal),growth (TK-10 renal),growth (ACHN renal),growth (CAKI-1 renal),growth (A498 renal),growth (MOLT-4 leukemia),growth (SR leukemia),growth (RPMI-8226 leukemia),growth (OVCAR-8 ovarian),growth (OVCAR-5 ovarian),growth (OVCAR-4 ovarian),growth (SK-OV-3 ovarian),growth (IGROV1 ovarian),growth (OVCAR-3 ovarian),growth (HS 578T breast),growth (NCI/ADR-RES ovarian),growth (CCRF-CEM leukemia)
C=C=COc1cccc(/C(N)=N/C(N)=N/c2nc3ccccc3s2)c1,104%,55.8%,66.7%,31.2%,133%,79.7%,36.9%,79.7%,47.4%,6.37% (active),106%,62.8%,83.4%,89.4%,102%,57.7%,100%,59.9%,88.5%,
O=C(Nc1ccc(N=Cc2c(O)[nH]c3ccccc23)cc1)Nc1nccs1,62.1%,34.6%,68%,48.4%,75.7%,40.7%,32.9%,-7.94% (active),32.2%,10.7%,83.6%,55.7%,60.4%,40.6%,55%,29.5%,15.4%,31.5%,40.8%,
N#Cc1ccccc1Cn1c2nc(=N)c3ccccc3c-2nc2ccccc21,87.9%,49.4%,61.5%,51.3%,102%,56.4%,50.9%,69.7%,,,77.2%,66.4%,78.6%,29.8%,79.2%,49.6%,-5.06% (active),97.8%,71.1%,70.6%
COc1cc(OC)cc(C(=O)Nc2sc3c(c2C(N)=O)CCC(=O)C3)c1,86.8%,89%,50.9%,67.5%,66.5%,38.6%,10.6%,82.6%,,,1.86% (active),42.1%,48.3%,9.16% (active),106%,48.8%,14.8%,23.7%,53.9%,8.55% (active)
COc1c(N2CC3CCCNC3C2)c(F)cc2c(=O)c(C(=O)N/N=C/c3ccc(N(C)C)cc3)cn(C3CC3)c12 (centres undefined),114%,86.2%,65.5%,59.1%,122%,46.8%,90.3%,113%,29.5%,,62.9%,87.3%,95.7%,90%,114%,58.9%,51.2%,95.8%,81.6%,29.6%
Nn1c(N/N=C/c2nc3ccccc3s2)n[nH]c1=S,107%,64.9%,86.3%,58%,88.3%,98%,66.7%,77.5%,115%,108%,105%,107%,103%,85.8%,118%,82.2%,118%,110%,118%,
COc1cc2nc(Cl)nc(Nc3cccc(C4=Nc5c(N)nc(N)nc5NC(c5ccc(Br)cc5)C4)c3)c2cc1OC (centres undefined),94.2%,97.1%,99%,92.9%,114%,101%,90.3%,90.6%,,,-2.07% (active),54.6%,113%,103%,125%,94.1%,72.6%,79.8%,86.6%,10.9%
COc1ccc([C@H]2c3[nH]c4ccccc4c3C[C@H]3C(=O)N(C4CCN(Cc5c(Cl)cccc5Cl)CC4)CC(=O)N23)c(OC)c1,103%,86.2%,91%,53.7%,110%,86.8%,73.4%,128%,86.2%,,89.9%,97.5%,96.7%,97.2%,117%,78.9%,103%,88.4%,90.5%,94.6%

# Reference: PubChem BioAssay (NCI)
